Measurements published in the supplement of paper PMC4840960.
± gives the standard deviation of the averaged measurements.

Each compound was assayed on E18 rat cortical neuron-glia co-culture (assay: fiber score / MBP score (myelination specific beyond OL differentiation) (ratio); higher = more myelination-specific MBP alignment). Conditions: 1 µM; treatment time: 8 days (DIV5-DIV13).
How it was run: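 Library compounds were applied at 1 or 5 µM in myelination medium, DIV5 to DIV13, to primary E18 rat cortical co-cultures grown at 20,000 cells/well in 96-well plates. After 4 % paraformaldehyde fixation and MBP/Olig2/DAPI immunostaining, four 10X fields per well in duplicate wells were scored. Each value is continuous MBP fiber length per Olig2+ nucleus divided by thresholded MBP area × intensity per Olig2+ nucleus.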

Structure (SMILES) | fiber score / MBP score
Nc1nc(N)c2nc(-c3ccccc3)c(N)nc2n1 [Triamterene] | 1.39
CC(C)c1ccc2oc3nc(N)c(C(=O)O)cc3c(=O)c2c1 [Amlexanox] | 0.826
CO/N=C(\C(=O)N[C@@H]1C(=O)N2C(C(=O)O)=C(COC(C)=O)CS[C@H]12)c1csc(N)n1 [Cefotaxime] | 0.651
Cc1ccc(Cl)c(Nc2ccccc2C(=O)O)c1Cl [Meclofenamic acid] | 0.788
CCCCCCNC(=O)n1cc(F)c(=O)[nH]c1=O [Carmofur] | 0.54
CN1CCC(=C2c3ccccc3CCc3sccc32)CC1 [Pizotyline] | 0.579
COc1cc2nc(N3CCN(C(=O)C4COc5ccccc5O4)CC3)nc(N)c2cc1OC (stereo not drawn) [Doxazosin] | 0.727
CC(=O)NS(=O)(=O)c1ccc(N)cc1 [Sulfacetamide] | 0.746
C#C[C@]1(O)CC[C@H]2[C@@H]3CCC4=CC(=O)CC[C@@H]4[C@H]3CC[C@@]21C [Norethindrone] | 0.894
CCCNC(=O)NS(=O)(=O)c1ccc(Cl)cc1 [Chlorpropamide] | 0.614
COc1cc(C[C@@H](CO)[C@H](CO)Cc2ccc(O)c(OC)c2)ccc1O [Secoisolariciresinol] | 0.879
O=C1CC2(CCCC2)CC(=O)N1CCNCC1COc2ccccc2O1 (stereo not drawn) [Binospirone] | 0.768
O=c1cnn([C@@H]2O[C@H](CO)[C@@H](O)[C@H]2O)c(=O)[nH]1 [Azauridine] | 0.944
C[N+]1(C)CCC(OC(=O)C(O)(c2ccccc2)C2CCCC2)C1 (stereo not drawn) [Glycopyrrolate] | 0.689 ± 0.14
CCCCC(=O)O[C@H]1CC[C@H]2[C@@H]3CCc4cc(O)ccc4[C@H]3CC[C@]12C [Estradiol valerate] | 1.07
CC1=C(CC(=O)O)c2cc(F)ccc2/C1=C\c1ccc([S+](C)[O-])cc1 (stereo not drawn) [Sulindac] | 0.97
CS(N)(=O)=O [Methanesulfonamide] | 0.63
COc1ccc(-c2oc3c(CC=C(C)C)c(O[C@@H]4O[C@H](CO)[C@@H](O)[C@H](O)[C@H]4O)cc(O)c3c(=O)c2O[C@@H]2O[C@@H](C)[C@H](O)[C@@H](O)[C@H]2O)cc1 [Icariin] | 0.673
CN(CCO)CC(O)Cn1cnc2c1c(=O)n(C)c(=O)n2C (stereo not drawn) [Jupal] | 0.827
COc1c(N2CCNC(C)C2)c(F)cc2c(=O)c(C(=O)O)cn(C3CC3)c12 (stereo not drawn) [Gatifloxacin] | 0.508

Structure (SMILES) | fiber score / MBP score
CNCCC=C1c2ccccc2CCc2ccccc21 [Nortriptyline] | 0.847
Cc1c(O)c(=O)ccn1C [Deferiprone] | 0.908
OCCOCCN1CCN(C2=Nc3ccccc3Sc3ccccc32)CC1 [Quetiapine hemifumarate] | 0.545
CCC1=C(C)CN(C(=O)NCCc2ccc(S(=O)(=O)NC(=O)N[C@H]3CC[C@H](C)CC3)cc2)C1=O [Glimepiride] | 1.06
COc1ccc(-c2cc(=O)c3c(OC)c(OC)c(OC)c(OC)c3o2)cc1OC [Nobiletin] | 1.28
O=C1[C@H](CC[C@H](O)c2ccc(F)cc2)[C@@H](c2ccc(O)cc2)N1c1ccc(F)cc1 [Ezetimibe] | 0.641
CCOC(=O)[C@H](CCc1ccccc1)N[C@H]1CCc2ccccc2N(CC(=O)O)C1=O [Benazepril] | 0.766
CC(=O)OCC[N+](C)(C)C [Acetylcholine] | 0.236
Cc1nc2n(c(=O)c1CCN1CCC(c3noc4cc(F)ccc34)CC1)CCCC2 [Risperidone] | 0.936
CCN(CC)CCOC(=O)C1(C2CCCCC2)CCCCC1 [Dicyclomine] | 0.616
CCc1oc2ccccc2c1C(=O)c1cc(Br)c(O)c(Br)c1 [Benzbromarone] | 0.764
C/C=C1\[C@H]2C=C(C)C[C@]1(N)c1ccc(=O)[nH]c1C2 [Huperzine A] | 1.07
O=C(O)c1cccnc1 [Niacin] | 1.05
Cc1c(OCC(F)(F)F)ccnc1C[S+]([O-])c1nc2ccccc2[nH]1 (stereo not drawn) [Lansoprazole] | 0.767
Cc1ccc(-c2cc(C(F)(F)F)nn2-c2ccc(S(N)(=O)=O)cc2)cc1 [Celecoxib] | 0.757
O=C1[C@H]2CCCC[C@H]2C(=O)N1CCCCN1CCN(c2nsc3ccccc23)CC1 [Perospirone] | 0.291
CNC(=C[N+](=O)[O-])NCCSCc1ccc(CN(C)C)o1 [Ranitidine] | 0.594
CCN1CCN(c2cc3c(cc2F)c(=O)c(C(=O)O)cn3C2CC2)CC1 [Enrofloxacin] | 0.94
CC(=O)Nc1ccc(CC(=O)O)cc1 [Actarit] | 0.756

Same assay, conditions: 5 µM; treatment time: 8 days (DIV5-DIV13)

Structure (SMILES) | fiber score / MBP score
Nc1nc(N)c2nc(-c3ccccc3)c(N)nc2n1 [Triamterene] | 1.62
CC(C)c1ccc2oc3nc(N)c(C(=O)O)cc3c(=O)c2c1 [Amlexanox] | 1.05
CO/N=C(\C(=O)N[C@@H]1C(=O)N2C(C(=O)O)=C(COC(C)=O)CS[C@H]12)c1csc(N)n1 [Cefotaxime] | 0.671
Cc1ccc(Cl)c(Nc2ccccc2C(=O)O)c1Cl [Meclofenamic acid] | 0.864
CCCCCCNC(=O)n1cc(F)c(=O)[nH]c1=O [Carmofur] | 0.729
CN1CCC(=C2c3ccccc3CCc3sccc32)CC1 [Pizotyline] | 0.636
COc1cc2nc(N3CCN(C(=O)C4COc5ccccc5O4)CC3)nc(N)c2cc1OC (stereo not drawn) [Doxazosin] | 0.531
CC(=O)NS(=O)(=O)c1ccc(N)cc1 [Sulfacetamide] | 1.2
C#C[C@]1(O)CC[C@H]2[C@@H]3CCC4=CC(=O)CC[C@@H]4[C@H]3CC[C@@]21C [Norethindrone] | 0.877
CCCNC(=O)NS(=O)(=O)c1ccc(Cl)cc1 [Chlorpropamide] | 1.05
COc1cc(C[C@@H](CO)[C@H](CO)Cc2ccc(O)c(OC)c2)ccc1O [Secoisolariciresinol] | 0.777
O=C1CC2(CCCC2)CC(=O)N1CCNCC1COc2ccccc2O1 (stereo not drawn) [Binospirone] | 0.49
O=c1cnn([C@@H]2O[C@H](CO)[C@@H](O)[C@H]2O)c(=O)[nH]1 [Azauridine] | 0.453
C[N+]1(C)CCC(OC(=O)C(O)(c2ccccc2)C2CCCC2)C1 (stereo not drawn) [Glycopyrrolate] | 0.888 ± 0.085
CCCCC(=O)O[C@H]1CC[C@H]2[C@@H]3CCc4cc(O)ccc4[C@H]3CC[C@]12C [Estradiol valerate] | 1.04
CC1=C(CC(=O)O)c2cc(F)ccc2/C1=C\c1ccc([S+](C)[O-])cc1 (stereo not drawn) [Sulindac] | 0.594
CS(N)(=O)=O [Methanesulfonamide] | 0.693
COc1ccc(-c2oc3c(CC=C(C)C)c(O[C@@H]4O[C@H](CO)[C@@H](O)[C@H](O)[C@H]4O)cc(O)c3c(=O)c2O[C@@H]2O[C@@H](C)[C@H](O)[C@@H](O)[C@H]2O)cc1 [Icariin] | 0.958
CN(CCO)CC(O)Cn1cnc2c1c(=O)n(C)c(=O)n2C (stereo not drawn) [Jupal] | 0.635
COc1c(N2CCNC(C)C2)c(F)cc2c(=O)c(C(=O)O)cn(C3CC3)c12 (stereo not drawn) [Gatifloxacin] | 0.609

Structure (SMILES) | fiber score / MBP score
CNCCC=C1c2ccccc2CCc2ccccc21 [Nortriptyline] | 1.93
Cc1c(O)c(=O)ccn1C [Deferiprone] | 0.731
OCCOCCN1CCN(C2=Nc3ccccc3Sc3ccccc32)CC1 [Quetiapine hemifumarate] | 0.327
CCC1=C(C)CN(C(=O)NCCc2ccc(S(=O)(=O)NC(=O)N[C@H]3CC[C@H](C)CC3)cc2)C1=O [Glimepiride] | 0.96
COc1ccc(-c2cc(=O)c3c(OC)c(OC)c(OC)c(OC)c3o2)cc1OC [Nobiletin] | 1.16
O=C1[C@H](CC[C@H](O)c2ccc(F)cc2)[C@@H](c2ccc(O)cc2)N1c1ccc(F)cc1 [Ezetimibe] | 0.648
CCOC(=O)[C@H](CCc1ccccc1)N[C@H]1CCc2ccccc2N(CC(=O)O)C1=O [Benazepril] | 0.971
CC(=O)OCC[N+](C)(C)C [Acetylcholine] | 0.34
Cc1nc2n(c(=O)c1CCN1CCC(c3noc4cc(F)ccc34)CC1)CCCC2 [Risperidone] | 0.565
CCN(CC)CCOC(=O)C1(C2CCCCC2)CCCCC1 [Dicyclomine] | 0.288
CCc1oc2ccccc2c1C(=O)c1cc(Br)c(O)c(Br)c1 [Benzbromarone] | 0.919
C/C=C1\[C@H]2C=C(C)C[C@]1(N)c1ccc(=O)[nH]c1C2 [Huperzine A] | 0.872
O=C(O)c1cccnc1 [Niacin] | 0.998
Cc1c(OCC(F)(F)F)ccnc1C[S+]([O-])c1nc2ccccc2[nH]1 (stereo not drawn) [Lansoprazole] | 1.37
Cc1ccc(-c2cc(C(F)(F)F)nn2-c2ccc(S(N)(=O)=O)cc2)cc1 [Celecoxib] | 1.01
O=C1[C@H]2CCCC[C@H]2C(=O)N1CCCCN1CCN(c2nsc3ccccc23)CC1 [Perospirone] | 0.198
CNC(=C[N+](=O)[O-])NCCSCc1ccc(CN(C)C)o1 [Ranitidine] | 1.03
CCN1CCN(c2cc3c(cc2F)c(=O)c(C(=O)O)cn3C2CC2)CC1 [Enrofloxacin] | 0.516
CC(=O)Nc1ccc(CC(=O)O)cc1 [Actarit] | 0.778
